Reference: the supplement of paper PMC13380429
Values without a mark were called inactive.

The compounds below were run on Vero E6 infected with SARS-CoV-2 (assay: SARS-CoV-2 infection rate relative to infected DMSO; higher = more infection, active = 60 or less). Conditions: 24 h.
In the case of NC1=N[C@@](c2cccc(-c3cncnc3)c2)(c2ccnc(C(F)F)c2)c2cccc(F)c21 (10 µM), the SARS-CoV-2 infection rate is reported as 92.5%.
With Nc1nc2[nH]cnc2c(=S)[nH]1 [thioguanine] (0.833333 µM) the SARS-CoV-2 infection rate was 98.5%.
Nc1ncnc2c1C(=O)N(c1ccc([C@H]3CC[C@H](CC(=O)O)CC3)cc1)CCO2 (10 µM) showed an SARS-CoV-2 infection rate of 92.5%.
Work on CC(SC(=O)c1cccs1)C(=O)NCC(=O)O (stereo not given) [stepronin] (10 µM) yielded an SARS-CoV-2 infection rate of 113%.
In the case of O=c1[nH]c(=O)n([C@H]2C[C@H](O)[C@@H](CO)O2)cc1I [idoxuridine] (10 µM), the SARS-CoV-2 infection rate is reported as 108%.
CN[C@@H](C)CCC=C(C)C [isometheptene-mucate] (10 µM) showed an SARS-CoV-2 infection rate of 109%.
For COC(=O)c1ccc2c(c1)nc(NC(=O)c1ccccc1)n2CCCc1ccccc1 (10 µM), the SARS-CoV-2 infection rate was 94.5%.
O=C(Nc1cc(C(F)(F)F)cc(C(F)(F)F)c1)c1cc(Cl)ccc1O [IKK-2-inhibitor-V] (10 µM) was tested, and the SARS-CoV-2 infection rate was 104%.
With CC(C)(C)CC(C)(C)c1ccc(O)c(Cc2ccc(Cl)cc2Cl)c1 [clofoctol] (10 µM) the SARS-CoV-2 infection rate was 94%.
CCn1nc(C(=O)O)c(=O)c2cc3c(cc21)OCO3 [cinoxacin] (10 µM) gave an SARS-CoV-2 infection rate of 104%.
O=C(O)CSc1nnc(Br)n1-c1ccc(C2CC2)c2ccccc12 [lesinurad] (10 µM) was tested, and the SARS-CoV-2 infection rate was 95%.
O=C(O)[C@]1(Cc2cccc(Nc3nccs3)n2)CC[C@@H](Oc2cccc(Cl)c2F)CC1 (0.833333 µM) gave an SARS-CoV-2 infection rate of 106%.
In the case of Nc1ccc(O)c(C(=O)O)c1 [mesalazine] (10 µM), the SARS-CoV-2 infection rate is reported as 93.5%.
CCCCCCCCCCCCCCCC[N+](C)(C)C [cetrimonium] (0.833333 µM) showed an SARS-CoV-2 infection rate of 114%.
CN(C)CCn1cc(S(=O)(=O)c2cccc(F)c2)c2cccnc21 (10 µM) showed an SARS-CoV-2 infection rate of 109%.
Work on NS(=O)(=O)c1cc(C(=O)O)c(NCc2ccco2)cc1Cl [furosemide] (10 µM) yielded an SARS-CoV-2 infection rate of 98%.
With CCN(CC)CCCC(C)Nc1ccnc2cc(Cl)ccc12 (stereo not given) [chloroquine] (10 µM) the SARS-CoV-2 infection rate was 57.5% (active).
Work on Cc1ccc2c(-c3ccccc3)nc(=O)n(C(C)C)c2c1 [proquazone] (10 µM) yielded an SARS-CoV-2 infection rate of 103%.
C[C@H](Cc1ccc(O)c(O)c1)[C@@H](C)Cc1ccc(O)c(O)c1 [masoprocol] (10 µM) was tested, and the SARS-CoV-2 infection rate was 90%.
Work on Cc1cc(Nc2nc(N[C@@H](C)c3ncc(F)cn3)ncc2Cl)[nH]n1 (10 µM) yielded an SARS-CoV-2 infection rate of 108%.
CC(C)Nc1cc(-c2c[nH]c(C(=O)N[C@H](CO)c3cccc(Cl)c3)c2)c(Cl)cn1 (0.833333 µM) gave an SARS-CoV-2 infection rate of 109%.
In the case of OCCn1cc(-c2ccc3c(c2)CC/C3=N\O)c(-c2ccncc2)n1 (10 µM), the SARS-CoV-2 infection rate is reported as 79.5%.
For CN1[C@@H]2CC[C@H]1C[C@@H](OC1c3ccccc3CCc3ccccc31)C2 [deptropine] (0.833333 µM), the SARS-CoV-2 infection rate was 100%.
Clc1ccc(CO/N=C(\Cn2ccnc2)c2ccc(Cl)cc2Cl)c(Cl)c1 [oxiconazole] (10 µM) was tested, and the SARS-CoV-2 infection rate was 114%.
With COc1cc(S(C)(=O)=O)ccc1Nc1nc2ccc(-c3ccc(NC(=O)[C@H](C)c4ccc(F)cc4)cc3)cn2n1 (10 µM) the SARS-CoV-2 infection rate was 105%.
O=C(OCC(COC(=O)c1cccnc1)(COC(=O)c1cccnc1)COC(=O)c1cccnc1)c1cccnc1 [niceritrol] (0.833333 µM) showed an SARS-CoV-2 infection rate of 96.5%.
With COc1c(C)c(C(=O)c2ccc(N)c(C(=O)O)c2)n2ccccc12 (10 µM) the SARS-CoV-2 infection rate was 105%.
For O=C(Oc1ccccc1)c1ccccc1O [phenyl-salicylate] (10 µM), the SARS-CoV-2 infection rate was 103%.
COc1cc2c(NC3CCN(C(C)C)CC3)nc(C3CCCCC3)nc2cc1OCCCN1CCCC1 (10 µM) was tested, and the SARS-CoV-2 infection rate was 22.5% (active).
For CC1(C)CC(O)CC(C)(C)N1[O] [tempol] (10 µM), the SARS-CoV-2 infection rate was 97%.
For C[C@H](Oc1cc(-c2cnn(C3CCNCC3)c2)cnc1N)c1c(Cl)ccc(F)c1Cl [crizotinib-(S)] (10 µM), the SARS-CoV-2 infection rate was 23% (active).
With COc1cc([C@@H]2c3cc4c(cc3[C@@H](O[C@@H]3O[C@@H]5CO[C@@H](C)O[C@H]5[C@H](O)[C@H]3O)[C@H]3COC(=O)[C@H]23)OCO4)cc(OC)c1O [etoposide] (10 µM) the SARS-CoV-2 infection rate was 104%.
For CCc1ccc2c(-c3cccc(Cl)c3)nc(=O)n(CC)c2n1 (10 µM), the SARS-CoV-2 infection rate was 100%.
Compound CC(=O)OCC1=C(C(=O)O)N2C(=O)[C@@H](NC(=O)CS/C(=N/C(C)C)NC(C)C)[C@H]2SC1 [cefathiamidine] (10 µM) has an SARS-CoV-2 infection rate of 92%.
With NC(=O)CCCCC1CCSS1 (stereo not given) [lipoamide] (10 µM) the SARS-CoV-2 infection rate was 108%.
For C[C@H](Nc1ncnc2nc[nH]c12)c1cc2cccc(Cl)c2c(=O)n1-c1ccccc1 [duvelisib] (0.833333 µM), the SARS-CoV-2 infection rate was 99%.
Work on C[C@H]1N=C(N(C)C)N=C(N)N1 [imeglimin] (10 µM) yielded an SARS-CoV-2 infection rate of 99%.
Compound C[C@]12C=CC(=O)C=C1CC[C@@H]1[C@@H]2[C@@H](O)C[C@@]2(C)[C@H]1CC[C@]2(O)C(=O)COC(=O)CCC(=O)O [prednisolone-hemisuccinate] (10 µM) has an SARS-CoV-2 infection rate of 94%.
In the case of Cc1c(CN2CCN(C(=O)[C@H](C)O)CC2)sc2c(N3CCOCC3)nc(-c3cnc(N)nc3)nc12 (10 µM), the SARS-CoV-2 infection rate is reported as 113%.
Compound COc1cc(OC)c(C(=O)CCCN2CCCC2)c(OC)c1 [buflomedil] (10 µM) has an SARS-CoV-2 infection rate of 102%.
